Test results from article PMC5540273 (PLoS ONE, 2017).

Assays:
Settings in all cases: concentration: 1 μM, replicates: in singlicate; n = 1
ACVR2B = system: ACVR2B
ACVRL1 = system: ACVRL1
ADCK3 = system: T1, ADCK3
T1 construct: gene CABC1

ADCK4 = system: ADCK4
AKT1 = system: AKT1
AKT2 = system: AKT2
AKT3 = system: AKT3
ALK = system: ALK
AMPK-alpha1 = system: T2, AMPK-alpha1
T2 construct: gene PRKAA1

AMPK-alpha2 = system: T3, AMPK-alpha2
T3 construct: gene PRKAA2

ANKK1 = system: ANKK1
ARK5 = system: T4, ARK5
T4 construct: gene NUAK1

ASK1 = system: T5, ASK1
T5 construct: gene MAP3K5

ASK2 = system: T6, ASK2
T6 construct: gene MAP3K6

AURKA = system: AURKA
AURKB = system: AURKB
AURKC = system: AURKC
AXL = system: AXL
BIKE = system: T7, BIKE
T7 construct: gene BMP2K

BLK = system: BLK
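Also: KINOMEscan kinase panel screen.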

SMILES | %Inh (ACVR2B) [%] | %Inh (ACVRL1) [%] | %Inh (ADCK3) [%] | %Inh (ADCK4) [%] | %Inh (AKT1) [%] | %Inh (AKT2) [%] | %Inh (AKT3) [%] | %Inh (ALK) [%] | %Inh (AMPK-alpha1) [%] | %Inh (AMPK-alpha2) [%] | %Inh (ANKK1) [%] | %Inh (ARK5) [%] | %Inh (ASK1) [%] | %Inh (ASK2) [%] | %Inh (AURKA) [%] | %Inh (AURKB) [%] | %Inh (AURKC) [%] | %Inh (AXL) [%] | %Inh (BIKE) [%] | %Inh (BLK) [%]
Cl.O=C(Nc1cccc(-c2nn3ncccc3c2-c2ccnc(Nc3cccnc3)n2)c1)c1c(F)cccc1F [GSK312879] | 0 | 2 | 27 | 2 | 0 | 19 | 10 | 24 | 0 | 12 | 16 | 0 | 0 | 13 | 0 | 24 | 19 | 11 | 31 | 2
Cl.NC(=O)c1cccc(Nc2nccc(Nc3ccc(Oc4cccc(Cl)c4)c(Cl)c3)n2)c1 [GW659008] | 14 | 0 | 5 | 32 | 0 | 8 | 0 | 24 | 42 | 33 | 0 | 0 | 0 | 0 | 6 | 49 | 21 | 12 | 33 | 84
Nc1nc(-c2nccs2)c(-c2ccnc3ccccc23)s1 [GW693542] | 48 | 15 | 0 | 39 | 0 | 3 | 100 | 36 | 0 | 12 | 6 | 0 | 5 | 0 | 0 | 0 | 0 | 42 | 4 | 42
COc1ccccc1CNC(=O)c1cc(C(=O)c2ccccc2C)c[nH]1 [GSK364507] | 0 | 0 | 13 | 34 | 0 | 17 | 0 | 21 | 0 | 0 | 0 | 10 | 0 | 2 | 100 | 22 | 11 | 8 | 0 | 17
COc1ccccc1-c1ccc2c(NC(=O)C3CC3)n[nH]c2n1 [SB-711239] | 52 | 0 | 11 | 19 | 0 | 2 | 3 | 18 | 5 | 13 | 9 | 0 | 11 | 17 | 0 | 0 | 0 | 12 | 0 | 6
Cc1cccc(-c2nc(-c3ccc(S(C)(=O)=O)cc3)sc2-c2ccnc(NCCc3ccccc3)c2)c1 | 3 | 0 | 0 | 12 | 14 | 6 | 12 | 0 | 0 | 17 | 7 | 11 | 0 | 0 | 0 | 14 | 0 | 0 | 9 | 16
Cc1c(Cn2ccn3c(=O)cc(N4CCOCC4)nc23)cccc1C(F)(F)F [GSK2289044] | 0 | 0 | 32 | 0 | 0 | 19 | 86 | 5 | 23 | 17 | 6 | 9 | 4 | 7 | 7 | 0 | 3 | 7 | 0 | 0
C[C@@H]1CCCCN1c1cc(-c2ccc3c(N)n[nH]c3c2)nc(N)n1 [GSK2258759] | 0 | 0 | 14 | 20 | 0 | 0 | 0 | 0 | 0 | 0 | 17 | 0 | 0 | 0 | 82 | 0 | 14 | 0 | 26 | 0
O=C(Nc1n[nH]c2cc(-c3cccc(F)c3F)ccc12)C1CC1 [SB-733894] | 18 | 29 | 6 | 0 | 0 | 0 | 1 | 0 | 0 | 0 | 0 | 0 | 0 | 5 | 23 | 25 | 54 | 0 | 21 | 0
Cc1cccc(-c2nc(Nc3ccc4[nH]ncc4c3)c3ccccc3n2)n1 [GW857175] | 0 | 0 | 0 | 0 | 29 | 55 | 0 | 19 | 0 | 2 | 0 | 1 | 0 | 13 | 0 | 3 | 22 | 26 | 33 | 3
